Experimental data from PubChem BioAssay (NCI).
Values joined by “and” are separate entries in the source; they are usually repeats but may differ in a detail not shown here. Equal values may be shown once. About 83,000 compounds went through this panel and 20% of them were active in at least one assay; those are over-represented in the sample as a whole.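 96-well plates, one dose, 48 hours. Percent growth reported; active if below 10.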 Active and inactive are the calls of the source.

Tested on: MDA-MB-435 melanoma
Assay: NCI-60 one-dose screen, 48 h (100 = growth as untreated, 0 = no growth, -100 = all killed)
Settings: 10 µM unless noted

| Structure (SMILES) | growth |
| --- | --- |
| O=C1c2ccccc2C(=O)N1c1ccccc1 | 98.7% (inactive) |
| c1ccc2c(c1)Nc1cc3ccccc3cc1N2 | -16.7% (active) |
| CCC(CCCN(CC)CCc1ccccc1)OC(=O)c1cc(OC)c(OC)c(OC)c1 (stereo not drawn) | 100% (inactive) |
| O=C(Nc1cccc(Br)c1)Oc1ccc(Cl)c2cccnc12 | 30.2% [100 µM] (inactive) |
| CCCCCCC(C)c1ccccc1O (stereo not drawn) (tested in a mixture with another compound) | 98.7% (inactive) |
| O=C1c2cccnc2-c2nccc3c2c1nc1cc(Br)ccc13 | -68.4% (active) and -94.5% (active) |
| CNc1ccc(N)cc1 | 96.2% (inactive) |
| Cc1c2ccccc2c(C)c2c1ccc1ccccc12 | 92% (inactive) |
| O=[N+]([O-])c1ccc(N=Nc2ccc(O)cc2O)cc1 | 10.1% (inactive) |
| CN(C)CCOc1ccc2c(c1)C(=O)/C(=C\c1ncc([N+](=O)[O-])n1C)C2 | -73.6% (active) |
| C1=C(c2ccccc2)C(c2ccc(OCCN3CCCCC3)cc2)Oc2ccccc21 (stereo not drawn) | 18.7% (inactive) |
| CN(C)C(=O)SC1=C(c2c(Cl)cccc2Cl)C(=O)c2ccccc21 | -13% (active) |
| N#CSCc1ccc(CSC#N)c(Cl)c1 | 40.6% (inactive) |
| COc1ccccc1/C=C\C(=O)c1ccccc1 | 46.4% (inactive) |
| CN(C)c1ccc(C(=C2C=CC(=[N+](C)C)C=C2)c2ccc(N(C)C)cc2)cc1 (tested in a mixture with another compound) | -57.7% (active) |
| O=C1C=CC(=O)N1C1c2ccccc2-c2ccccc21 | 110% (inactive) |
| CCOC(=O)/C=C/c1ccc([N+](=O)[O-])o1 | 44% (inactive) |

| Structure (SMILES) | growth |
| --- | --- |
| COC(=O)c1nc(=S)[nH]c(C(=O)OC)c1C(=O)c1ccc2ccccc2c1 | 104% (inactive) |
| CC1OC2CC(=O)OC2C2=C1C(=O)c1c(O)cccc1C2=O (stereo not drawn) | -68% (active) |
| CC(=Nc1ccc(N(C)C)cc1)c1ccccc1 | 54.4% (inactive) |
| O=C1NC(=O)/C(=C/C=C/c2ccccc2)S1 | 49.6% (inactive) |
| CCCCCC(CCCCC)C(=O)O | 123% (inactive) |
| Oc1c(Br)c(Br)c(O)c(Br)c1Br | 106% (inactive) |
| Cc1cc2nc(CS)[nH]c2cc1C | 90.9% (inactive) |
| COc1ccc2nc3cc(Cl)ccc3c(NCCNc3c4ccc(Cl)cc4nc4ccc(OC)cc34)c2c1 | -78.9% (active) |
| CC1(C)CC([P+](c2ccccc2)(c2ccccc2)c2ccccc2)=NN1 | 28.2% (inactive) |
| S=C(NCCNC(=S)[S][Sn]([c]1ccccc1)([c]1ccccc1)[c]1ccccc1)[S][Sn]([c]1ccccc1)([c]1ccccc1)[c]1ccccc1 | -88% (active) |
| O=C1c2ccccc2C(=O)c2sc(Nc3cccc(Cl)c3)nc21 | -83.5% (active) |
| CCCCCCCCCCCCCCCC[N+](C)(CCO)Cc1cnc[nH]1 (stereo not drawn) | -43.8% (active) |
| C/C=C1\SC(=S)NC1=O | 101% (inactive) |
| Cn1c2c(c3ccccc31)CCN1C[C@@H]3CCCC[C@H]3C[C@@H]21 | -53.4% (active) |
| O=C1OCc2cccc3cccc1c23 | 115% (inactive) |
| O=C(Nc1ccccc1)c1cc(Cl)ccc1O | 39.3% (inactive) |
